# Data as given in the supplement of paper PMC10849652.
# Targets with a hit are over-represented here; the source holds about 8,800 in all. About 0.5% of all pairs of compound and target were hits. A number with no mark means an inactive call.
# How the values were obtained:
# Assay in all cases: log2 fold change, soluble protein after heating vs DMSO (PISA); higher = thermal stabilisation; K562 lysate, 10 uM; active = over 0.2 and 3.5 SD of the protein, either way, in both replicates (recomputed)
# [1] = compound: C1=CC=C(C=C1)[C@H](COC2=CC3=C(C=C2)NC(=O)N3)NC(=O)C4=CC=CN(C4=O)CC5=CC(=C(C=C5)F)F
# Summary of the method: (§1)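 Values give the log-two fold change in thermal stability against solvent controls, from duplicates. Crude K562 extract at 1 mg/mL protein, made by dounce homogenisation in PBS pH 7.4 with 1 mM MgCl2, was treated with 10 μM compound for 30 min. After 3 min heating across 48°C-58°C, aliquots were pooled, adjusted to 0.5% NP-40 at 4°C and centrifuged at 21,000xg for 90 min. The supernatant was measured by TMTpro 16plex LC-MS/MS with channel sums equalised.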
# [2] = compound: CC1=C(SC2=C1C(=N[C@H](C3=NN=C(N32)C)CC(=O)N)C4=CC=C(C=C4)Cl)C
# Summary of the method: as §1
# [3] = compound: CC1=C2C(=CC=C1)N=C(N(C2=O)C3=CC=CC=C3C)CN4C=NC5=C(N=CN=C54)N
# Summary of the method: as §1
# [4] = compound: Cc1sc2c(c1C)C(c1ccc(Cl)cc1)=N[C@@H](CC(=O)OC(C)(C)C)c1nnc(C)n1-2
# Summary of the method: as §1
# [5] = compound: c1ccc([C@@H]2C[C@H]2NC2CCNCC2)cc1
# Summary of the method: as §1
# Sequence of UniProt Q9Y2X7 (Q9Y2X7 whole entry, looked up): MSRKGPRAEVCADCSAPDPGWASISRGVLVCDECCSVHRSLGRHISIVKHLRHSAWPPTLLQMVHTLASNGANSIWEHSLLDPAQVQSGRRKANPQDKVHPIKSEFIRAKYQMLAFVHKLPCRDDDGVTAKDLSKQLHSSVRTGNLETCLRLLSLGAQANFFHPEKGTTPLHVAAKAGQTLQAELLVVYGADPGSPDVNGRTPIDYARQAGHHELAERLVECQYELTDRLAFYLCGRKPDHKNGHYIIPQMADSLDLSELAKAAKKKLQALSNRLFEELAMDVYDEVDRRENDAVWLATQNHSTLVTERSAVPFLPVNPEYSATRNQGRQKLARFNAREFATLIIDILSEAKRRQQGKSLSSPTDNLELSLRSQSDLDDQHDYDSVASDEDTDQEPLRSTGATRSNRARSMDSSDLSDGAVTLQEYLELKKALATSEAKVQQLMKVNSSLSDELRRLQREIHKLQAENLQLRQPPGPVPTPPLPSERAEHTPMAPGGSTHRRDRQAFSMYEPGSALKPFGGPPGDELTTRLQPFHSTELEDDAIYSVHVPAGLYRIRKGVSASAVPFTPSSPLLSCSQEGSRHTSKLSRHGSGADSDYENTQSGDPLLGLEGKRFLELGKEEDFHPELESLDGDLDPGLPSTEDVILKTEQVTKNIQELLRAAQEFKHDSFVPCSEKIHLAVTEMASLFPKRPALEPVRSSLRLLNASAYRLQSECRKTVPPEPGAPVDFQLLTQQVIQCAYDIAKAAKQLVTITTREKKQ
# Sequence of UniProt Q6P9B9 (Q6P9B9 whole entry, looked up): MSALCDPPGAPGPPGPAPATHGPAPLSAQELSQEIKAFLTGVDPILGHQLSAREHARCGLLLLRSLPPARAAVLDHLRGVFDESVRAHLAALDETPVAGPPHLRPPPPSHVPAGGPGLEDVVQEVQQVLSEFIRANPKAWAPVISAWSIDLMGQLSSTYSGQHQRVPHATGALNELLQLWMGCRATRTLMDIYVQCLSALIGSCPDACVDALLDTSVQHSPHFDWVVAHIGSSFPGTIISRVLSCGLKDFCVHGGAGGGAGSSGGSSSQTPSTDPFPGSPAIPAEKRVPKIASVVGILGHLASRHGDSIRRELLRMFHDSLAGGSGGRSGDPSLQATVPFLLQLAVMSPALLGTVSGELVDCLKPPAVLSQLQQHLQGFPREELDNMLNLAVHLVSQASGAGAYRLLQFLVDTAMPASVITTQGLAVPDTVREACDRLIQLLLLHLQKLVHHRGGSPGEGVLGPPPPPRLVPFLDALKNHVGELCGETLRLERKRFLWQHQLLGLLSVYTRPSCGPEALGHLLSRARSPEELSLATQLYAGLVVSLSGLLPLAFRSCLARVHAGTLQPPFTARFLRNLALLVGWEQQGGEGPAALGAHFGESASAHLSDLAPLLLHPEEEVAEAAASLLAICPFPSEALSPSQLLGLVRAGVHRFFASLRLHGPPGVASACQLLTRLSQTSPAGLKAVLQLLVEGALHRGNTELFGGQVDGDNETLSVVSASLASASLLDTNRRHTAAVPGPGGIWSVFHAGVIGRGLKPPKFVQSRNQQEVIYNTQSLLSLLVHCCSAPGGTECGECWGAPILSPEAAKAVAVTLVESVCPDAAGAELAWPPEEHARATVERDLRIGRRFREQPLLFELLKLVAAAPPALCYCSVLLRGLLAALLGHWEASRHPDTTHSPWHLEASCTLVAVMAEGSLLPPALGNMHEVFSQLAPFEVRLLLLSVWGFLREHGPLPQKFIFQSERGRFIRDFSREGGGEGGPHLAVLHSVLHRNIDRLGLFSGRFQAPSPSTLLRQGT
# Sequence of UniProt P15260 (P15260 whole entry, looked up): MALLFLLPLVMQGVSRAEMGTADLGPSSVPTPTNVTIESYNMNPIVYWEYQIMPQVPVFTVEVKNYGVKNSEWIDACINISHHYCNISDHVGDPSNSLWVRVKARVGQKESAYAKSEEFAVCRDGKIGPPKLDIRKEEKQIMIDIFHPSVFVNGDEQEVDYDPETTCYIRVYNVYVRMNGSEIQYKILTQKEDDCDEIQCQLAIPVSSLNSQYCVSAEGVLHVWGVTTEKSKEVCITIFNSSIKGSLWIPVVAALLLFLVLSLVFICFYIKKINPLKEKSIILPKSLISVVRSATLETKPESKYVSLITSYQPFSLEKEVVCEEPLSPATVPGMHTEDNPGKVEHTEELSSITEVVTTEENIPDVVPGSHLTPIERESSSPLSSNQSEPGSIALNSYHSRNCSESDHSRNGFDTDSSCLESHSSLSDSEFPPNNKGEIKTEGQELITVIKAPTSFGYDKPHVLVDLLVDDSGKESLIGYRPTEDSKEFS
# Sequence of UniProt P16278 (P16278 whole entry, looked up): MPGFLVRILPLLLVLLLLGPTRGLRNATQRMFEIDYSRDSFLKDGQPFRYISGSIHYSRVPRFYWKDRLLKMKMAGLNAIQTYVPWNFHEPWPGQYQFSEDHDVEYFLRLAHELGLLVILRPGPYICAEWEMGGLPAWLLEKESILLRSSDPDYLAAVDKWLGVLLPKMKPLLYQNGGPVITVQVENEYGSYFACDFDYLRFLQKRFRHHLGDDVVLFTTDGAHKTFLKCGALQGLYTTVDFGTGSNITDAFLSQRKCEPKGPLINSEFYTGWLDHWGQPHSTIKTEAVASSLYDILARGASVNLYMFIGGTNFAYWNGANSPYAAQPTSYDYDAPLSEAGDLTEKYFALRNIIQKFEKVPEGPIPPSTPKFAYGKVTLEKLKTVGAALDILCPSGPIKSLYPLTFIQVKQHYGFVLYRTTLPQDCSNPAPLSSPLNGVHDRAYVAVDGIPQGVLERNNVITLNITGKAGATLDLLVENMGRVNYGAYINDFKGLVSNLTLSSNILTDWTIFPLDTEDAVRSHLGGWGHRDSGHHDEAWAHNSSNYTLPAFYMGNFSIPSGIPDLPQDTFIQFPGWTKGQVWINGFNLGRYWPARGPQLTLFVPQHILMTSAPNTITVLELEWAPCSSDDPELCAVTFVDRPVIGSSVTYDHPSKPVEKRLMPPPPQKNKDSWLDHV
# Sequence of UniProt P62873 (P62873 whole entry, looked up): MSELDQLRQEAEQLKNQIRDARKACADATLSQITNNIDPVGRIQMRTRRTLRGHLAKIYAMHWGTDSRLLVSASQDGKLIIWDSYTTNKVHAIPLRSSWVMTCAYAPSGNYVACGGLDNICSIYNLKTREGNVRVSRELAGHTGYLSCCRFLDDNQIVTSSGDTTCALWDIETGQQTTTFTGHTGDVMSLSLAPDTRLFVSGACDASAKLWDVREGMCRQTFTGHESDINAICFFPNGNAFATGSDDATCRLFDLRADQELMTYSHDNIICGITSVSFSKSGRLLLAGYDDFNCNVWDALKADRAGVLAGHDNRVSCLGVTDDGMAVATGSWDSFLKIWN
# Sequence of UniProt Q6NT76 (Q6NT76 whole entry, looked up): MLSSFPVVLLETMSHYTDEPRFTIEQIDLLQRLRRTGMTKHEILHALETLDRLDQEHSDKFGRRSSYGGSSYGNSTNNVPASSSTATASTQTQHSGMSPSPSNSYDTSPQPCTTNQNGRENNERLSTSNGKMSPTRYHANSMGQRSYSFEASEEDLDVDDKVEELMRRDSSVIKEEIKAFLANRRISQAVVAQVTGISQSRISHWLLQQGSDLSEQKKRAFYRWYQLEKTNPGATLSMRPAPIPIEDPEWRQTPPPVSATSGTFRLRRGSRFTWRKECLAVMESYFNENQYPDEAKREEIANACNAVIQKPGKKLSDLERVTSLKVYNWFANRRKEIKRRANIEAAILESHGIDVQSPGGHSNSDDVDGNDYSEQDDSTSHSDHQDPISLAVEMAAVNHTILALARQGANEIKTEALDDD
# Sequence of UniProt Q9Y287 (Q9Y287 whole entry, looked up): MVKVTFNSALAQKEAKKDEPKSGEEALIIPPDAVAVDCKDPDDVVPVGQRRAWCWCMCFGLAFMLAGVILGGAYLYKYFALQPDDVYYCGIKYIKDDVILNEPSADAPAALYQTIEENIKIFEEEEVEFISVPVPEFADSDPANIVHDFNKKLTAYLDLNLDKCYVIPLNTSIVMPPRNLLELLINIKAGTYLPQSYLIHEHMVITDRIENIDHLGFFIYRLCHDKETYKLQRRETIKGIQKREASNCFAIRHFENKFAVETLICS
# Sequence of UniProt Q8IY47 (Q8IY47 whole entry, looked up): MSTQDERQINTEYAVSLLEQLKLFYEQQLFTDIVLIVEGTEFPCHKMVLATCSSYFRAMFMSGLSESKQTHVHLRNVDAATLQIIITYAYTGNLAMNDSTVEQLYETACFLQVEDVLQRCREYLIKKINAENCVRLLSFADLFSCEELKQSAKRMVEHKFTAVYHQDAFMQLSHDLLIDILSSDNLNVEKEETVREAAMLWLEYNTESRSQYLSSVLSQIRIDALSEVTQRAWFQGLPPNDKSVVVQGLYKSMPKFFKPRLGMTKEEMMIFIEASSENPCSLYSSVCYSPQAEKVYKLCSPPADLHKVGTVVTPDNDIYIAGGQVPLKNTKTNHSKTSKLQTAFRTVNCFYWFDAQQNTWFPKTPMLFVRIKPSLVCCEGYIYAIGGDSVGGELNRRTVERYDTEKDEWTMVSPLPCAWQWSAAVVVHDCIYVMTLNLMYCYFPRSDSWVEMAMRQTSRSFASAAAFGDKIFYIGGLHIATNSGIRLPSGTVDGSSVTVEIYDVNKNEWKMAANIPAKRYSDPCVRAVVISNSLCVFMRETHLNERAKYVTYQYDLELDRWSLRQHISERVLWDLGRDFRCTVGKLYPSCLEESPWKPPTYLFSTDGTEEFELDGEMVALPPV
# Sequence of UniProt P52655 (P52655 whole entry, looked up): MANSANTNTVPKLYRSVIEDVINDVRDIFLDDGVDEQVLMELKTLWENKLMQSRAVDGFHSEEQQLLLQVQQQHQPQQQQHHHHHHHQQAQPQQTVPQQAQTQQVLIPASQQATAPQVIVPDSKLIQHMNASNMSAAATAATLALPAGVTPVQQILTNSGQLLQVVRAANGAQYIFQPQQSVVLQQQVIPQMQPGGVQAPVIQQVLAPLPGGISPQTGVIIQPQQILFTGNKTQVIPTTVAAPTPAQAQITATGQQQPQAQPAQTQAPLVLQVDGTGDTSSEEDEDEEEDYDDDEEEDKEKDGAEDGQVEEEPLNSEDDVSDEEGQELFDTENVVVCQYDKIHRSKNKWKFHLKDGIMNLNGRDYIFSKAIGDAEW
Target,log2 fold change [1],log2 fold change [2],log2 fold change [3],log2 fold change [4],log2 fold change [5]
GRK2 (UniProt P25098),-0.05,0.009,0.03,0.007,-0.008
HMGCL (UniProt P35914),0.057,-0.017,0.058,0.046,0.006
HERC2 (UniProt O95714),0.005,-0.07,-0.011,0.018,-0.037
HNRNPM (UniProt M0QZM1),-0.093,-0.092,-0.01,0.152,
INTS5 (UniProt Q6P9B9),-0.086,-0.034,-0.019,0.015,0.127
GOLPH3L (UniProt Q9H4A5),-0.046,0.005,0.022,-0.009,0.021
HMGN4 (UniProt O00479),-0.137,-0.395,-0.186,0.297,0.513
ISY1 isoform 1 (UniProt Q9ULR0),0.016,0,0.001,-0.12,-0.004
HAUS3 (UniProt Q68CZ6),-0.035,0.023,0.051,-0.032,0.064
ILK (UniProt Q13418),-0.009,-0.019,0.004,0.027,-0.002
GNB1 (UniProt P62873),0.042,-0.051,-0.038,0.069,-0.329
GTF2H4 (UniProt Q92759),-0.08,0.044,0.039,0.015,0.02
HK2 (UniProt P52789),-0.021,-0.016,0.043,0.019,0.063
HIST2H2AA3 (UniProt Q6FI13),0.017,0,-0.111,0.268,0.277
HEATR6 (UniProt Q6AI08),-0.039,-0.086,0.05,0.008,0.014
"HNRNPL, A0A3B3ITJ4",-0.063,-0.011,,,
ITM2B (UniProt Q9Y287),-0.019,-0.032,0.43 (active),0.058,-0.027
IMPDH2 (UniProt P12268),0,-0.014,-0.007,0.045,0.017
GYPA (UniProt P02724),0.071,-0.055,-0.002,0.138,0.236
HS1BP3 (UniProt Q53T59),0.018,-0.03,-0.073,0.004,-0.053
GTF3C3 (UniProt Q9Y5Q9),-0.018,-0.019,0.03,-0.052,0.032
HAUS8 (UniProt Q9BT25),0.016,-0.029,0,0.009,0
GON4L (UniProt Q3T8J9),0.027,0,0.008,0.003,0.466 (active)
HARS (UniProt P12081),0.025,0.006,0.001,0.008,0.002
HDAC10 (UniProt Q969S8),-0.076,0.115,0.21,0.197,-0.055
HADH isoform 2 (UniProt Q16836),0.012,0.004,-0.047,0.013,0.086
KCT2 (UniProt Q8NC54),0.069,-0.008,-0.05,-0.033,-0.173

Target,log2 fold change [1],log2 fold change [2],log2 fold change [3],log2 fold change [4],log2 fold change [5]
HNRNPLL (UniProt Q8WVV9),0.018,0.028,0.007,0.022,0.036
GTF2I (UniProt P78347),-0.026,0,0.009,0.015,0.061
GNL3 (UniProt Q9BVP2),0.018,0.087,0.006,-0.023,0.041
HMGN5 (UniProt Q5JSK9),-0.067,0.015,,,
HNRNPAB isoform 3 (UniProt Q99729),-0.015,0.023,-0.025,0.01,-0.069
KBTBD4 isoform 2 (UniProt Q9NVX7),-0.014,-0.003,-0.106,-0.025,0.016
INTS1 (UniProt Q8N201),-0.017,0.065,-0.045,0.019,0.004
GMIP (UniProt Q9P107),0.023,-0.04,-0.04,-0.018,0.054
GLB1 (UniProt P16278),0.02,0.033,0.046,0.016,-0.019
KDM5C (UniProt P41229),-0.01,0,0.008,-0.01,0.032
GTF2A1 (UniProt P52655),0.025,-0.033,-0.01,-0.057,0.202
GIT1 (UniProt Q9Y2X7),0.013,-0.008,0.009,0.093,0.073
HMBOX1 isoform 5 (UniProt Q6NT76),0.016,-0.008,0.055,0.027,-0.114
HLTF (UniProt Q14527),-0.053,-0.006,-0.065,0.028,0.011
GTF3C5 isoform 3 (UniProt Q9Y5Q8),-0.024,0.001,0.019,0.056,0.016
HAUS4 (UniProt Q9H6D7),-0.009,-0.043,0.019,0.019,0.02
KHK isoform 2 (UniProt P50053),-0.01,0.034,-0.003,-0.137,0.142
GNE isoform 2 (UniProt Q9Y223),-0.072,0.006,0.023,0.007,0.06
GSTP1 (UniProt P09211),-0.018,0.004,-0.003,-0.017,0.035
KBTBD2 (UniProt Q8IY47),0.016,-0.005,0.025,0.012,-0.119
INTS3 (UniProt Q68E01),0.017,0.063,-0.043,-0.06,0.074
GSTZ1 (UniProt G3V4T6),0.035,0.002,-0.036,0.062,-0.042
GMDS (UniProt O60547),-0.003,-0.014,0.042,0.033,0.005
KARS1 (UniProt Q15046),0.005,0.019,0.002,0.045,0.045
IFNGR1 (UniProt P15260),0.094,0.083,0.142,-0.299,-0.479
HIST2H2BC (UniProt Q6DN03),-0.03,0.065,0.014,0.003,0.165
HAUS2 (UniProt Q9NVX0),-0.186,0.148,0.077,0.016,0.176
